Test results: PubChem BioAssay AID504444 (National Center for Advancing Translational Sciences (NCATS), 2011)
Among all 360,000 compounds or so, about 7,500 (2.1%) were called active. Roughly 20% stayed inconclusive and do not appear here. Shown is part of a subset that was picked to be rich in actives. Unmarked numbers belong to inactive results. Calls follow the shape of the dose curve; as a rule, active = well fitted inhibition curve with a large enough effect; inconclusive = small, poorly fitted or top-dose-only effect, or effect the other way; inactive = flat fitted curve, though single readings scatter.

Test: Nrf2 qHTS screen for inhibitors; also: nearly all actives have a fitted effect of over 60% in size
Details: A549 ARE-Fluc reporter, luciferase luminescence, 18-24 h; series mostly up to 46 µM; activity change, negative = inhibition: at the top concentration
How it was run: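 Nrf2 function is reported as luminescence of an ARE-controlled luciferase in A549 cells. Compounds were tested at several concentrations, and a CellTiter-Fluor read on the same wells flagged cytotoxicity.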
% is scaled to controls: 0 for no effect and ±100 for the full control effect; potency is read from the fitted curve at half-maximal effect.

| Compound | activity change, negative = inhibition | Potency |
| --- | --- | --- |
| C=CCn1c(=N)n(CC(O)COc2ccc(OC)cc2)c2ccccc21 (stereo unspecified) | -7.41% | – |
| CC(=O)c1c(C)[nH]c(C(=O)COC(=O)c2cccs2)c1C | -11.4% | – |
| Cc1nc(SCCOc2ccc(Cl)cc2)[nH]c(=O)c1Cc1ccccc1 | -1.25% | – |
| Cc1ccc(Cn2c(C)c3cnn(CC(=O)NCCN4CCOCC4)c(=O)c3c2C)cc1 | -21.8% | – |
| CC(=O)NC(c1cccs1)c1cc(Br)c2cccnc2c1O (stereo unspecified) | -1.64% | – |
| Cc1ccc(C)c(N2CCN(C(=O)CN3C(=O)COc4ccc(S(=O)(=O)N5CCCCCC5)cc43)CC2)c1 | 6.28% | – |
| CCCNS(=O)(=O)c1ccc(CCC(=O)N2CCCC2)cc1 | -0.614% | – |
| CCCCCCn1nnc2sc(-c3ccccc3)cc2c1=O | 12.6% | – |
| CN[C@H](C(=O)NC[C@H]1O[C@@H](n2cnc3c(N)ncnc32)[C@H](O)[C@@H]1O)[C@@H](C)OCc1ccccc1 | -9.95% | – |
| CCN1CCc2nc3sc(C(=O)Nc4ccccc4OC(F)(F)F)c(N)c3cc2C1 | 4.26% | – |
| COc1ccccc1N1CCN(C(=O)CCS(=O)(=O)c2ccc3c(c2)NC(=O)C(C)S3)CC1 (stereo unspecified) | -2.57% | – |
| OCCNc1ncnc2oc(-c3ccco3)c(-c3ccco3)c12 | 3.43% | – |
| CCOc1cc(C2C(C(=O)OC)=C(C)NC3=C2C(=O)c2ccccc23)ccc1O (stereo unspecified) | 8.61% | – |
| COc1cccc(-c2nnc3n(CCc4ccccc4)c(=O)c4ccccc4n23)c1O | 9.52% | – |
| CC(=O)NCC(=O)NC1CCCc2c1cnn2-c1ccccc1F (stereo unspecified) | 19.1% | – |
| Cc1ccc(C(=O)NCCNC(=O)c2cnccn2)cc1 | 4.7% | – |
| Cc1ccc(-c2nc(=N)sn2Cc2ccccc2)cc1 | 21.2% | – |
| CC(C)c1ccc(-c2noc(C3CCCN(S(C)(=O)=O)C3)n2)cc1 (stereo unspecified) | 0.129% | – |
| CC[C@]12c3[nH]c4ccc(OC)cc4c3CCN1C(=O)C(CC(=O)NCc1ccco1)C[C@@H]2C(=O)N1CCN(C(=O)C2CC2)CC1 (stereo partly specified) | 2.5% | – |
| O=C(c1ccc(F)cc1)N1CCCC(c2nc(-c3cccs3)no2)C1 (stereo unspecified) | 11.9% | – |
| COC(=O)c1ccccc1NC(=O)c1ccc(C#N)cc1 | -19.4% | – |
| O=S(=O)(c1ccc(Br)cc1)c1nnn2c1nc(NC1CCCCCC1)c1sccc12 | 2.63% | – |
| O=C(CN1CCN(c2nc(-c3ccccc3)cs2)CC1)NCc1ccc2c(c1)OCO2 | – | 23.1 µM (active) |

| Compound | activity change, negative = inhibition | Potency |
| --- | --- | --- |
| Cc1ccc(NC(=O)c2oc3ccccc3c2NC(=O)Cc2cccs2)cc1 | -2.62% | – |
| O=C(CNC(=O)c1ccc(Cl)cc1Cl)OC(C(=O)Nc1cc(C(F)(F)F)ccc1Cl)c1ccccc1 (stereo unspecified) | 7.1% | – |
| Cc1ccc2[nH]cc(CCNC(=O)C3CCCCC3)c2c1 | -15.9% | – |
| COc1ccc(CCn2cc3c(c2-c2ccc(Br)cc2)c(=O)n(C)c(=O)n3C)cc1OC | -14.1% | – |
| Cc1ccc(NC(=O)CCCNC(=O)c2ccc(Cl)cc2)cc1S(=O)(=O)N1CCCCC1 | – | 16.4 µM (active) |
| CCOC(=O)c1cccc(NS(=O)(=O)c2c(C(=O)N3CCCCCC3)c(C)n(C)c2C)c1 | 5.58% | – |
| COc1cccc(-c2ccc(C#N)c(SCC(=O)NCCc3ccc(Cl)cc3)n2)c1 | -20.6% | – |
| Cc1ccc(NC(=O)CN2C(=O)CC(C)Sc3ccccc32)c(C)c1 (stereo unspecified) | -11.2% | – |
| CCCCCCCCn1c2c(c(=N)c3c1CCC3)CCCC2 | – | 9.2 µM (active) |
| C/C(CC(=O)Nc1ccc(C)cc1C)=N\NC(=O)C(C)C | -7.5% | – |
| COc1cc(OC)cc(-c2c(-c3cccs3)c3cc(-c4ccc(OC)nc4)ccc3n2C)c1 | -22.5% | – |
| COc1cc(C(=O)NCC2(c3ccccc3)CCCC2)ccc1OC(C)C | -3.66% | – |
| COc1cc(/C=C/C(=O)OCC(=O)N2CCOCC2)ccc1OCC#N | 9.99% | – |
| Clc1cccc(N=C2NN=C(c3ccc4c(c3)OCCO4)CS2)c1 | – | 5.17 µM (active) |
| N#Cc1ccc(Oc2ccc(C(F)(F)F)cc2NC(=O)c2ccc(F)cc2)cc1 | 22.2% | – |
| CCCN(c1ccc(C(C)C)cc1)S(=O)(=O)c1c(C)[nH]c(=O)[nH]c1=O | – | 5.8 µM (active) |
| COC(=O)c1ccc(NCc2cc(O)ccc2O)cc1 | 10.5% | – |
| COc1ccc(Cl)cc1NC(=O)c1sc2nc3c(cc2c1N)CN(C)CC3 | 1.59% | – |
| Cc1cc(-c2ccc(C)c(S(=O)(=O)NCCCN(Cc3ccccc3)C(C)C)c2)on1 | 2.12% | – |
| O=C(CC(O)(C(F)(F)F)C(F)(F)F)Nc1ccc(Cl)c(Cl)c1 | – | 2.91 µM (active) |
| Cc1cccc(N2O[C@H]3C=CC2CCCC3)n1 | 26.1% | – |
| COc1ccc(CNC(=O)CSCc2nc(-c3ccccc3F)oc2C)cc1 | -4.11% | – |
| CC1=C(C(=O)NC2CC(C)(C)Cc3c2cnn3-c2ccc(C)cc2)OCCO1 (stereo unspecified) | -24% | – |

| Compound | activity change, negative = inhibition | Potency |
| --- | --- | --- |
| COc1ccccc1-c1noc(CSc2nnc(-c3ccccc3)n2-c2ccc(C)c(C)c2)n1 | -2.74% | – |
| Oc1c(Cl)cc(Cl)c(Cl)c1Cc1c(O)c(Cl)cc(Cl)c1Cl | – | 14.6 µM (active) |
| Oc1c(CN2CCCC2)cc(COCc2ccccc2)c2cccnc12 | – | 16.4 µM (active) |
| N#CN1CCC(NC(=O)c2ccc(F)cc2)CC1 | 11.4% | – |
| O=C(CNC(=O)c1ccccc1)OC(C(=O)Nc1cc([N+](=O)[O-])ccc1F)c1ccccc1 (stereo unspecified) | 17.1% | – |
| Cc1cc(C2=NNC(=Nc3ccc(S(=O)(=O)N4CCOCC4)cc3)SC2)c(C)n1CC1CCCO1 (stereo unspecified) | 14% | – |
| CCOc1ccc(NC(=O)CSc2nnc3c(n2)[nH]c2ccc(S(=O)(=O)N4CCOCC4)cc23)cc1 | -7.26% | – |
| CCC(C)(C)c1ccc(Oc2ccc(NC(=O)COC(=O)C3=COCCO3)cc2)cc1 | – | 8.2 µM (active) |
| COc1ccccc1C(=O)Nc1c(C(=O)N(C)Cc2ccccc2)sc2nc(C)c(Cl)c(C)c12 | – | 14.6 µM (active) |
| O=S(=O)(Nc1ccc2ccccc2c1)N1CCCCC1 | 21.5% | – |
| CCOc1ccc(S(=O)(=O)c2cn(Cc3ccccc3)c3ccc(OCC)cc3c2=O)cc1 | 2.51% | – |
| COc1ccccc1NC(=O)c1sc2nc(C)c(C(=O)Nc3ccc(Cl)cc3)c(-c3ccc(Br)cc3)c2c1N | 6.36% [at 9.27 µM] | – |
| CCN1C[C@@H]2[C@@H]3C(=O)N(Cc4ccccc4)C(=O)[C@@H]3[C@](Cc3ccccc3)(C(=O)OC)N2C1=NC1CCCCC1 | -21.2% | – |
| COc1cc(NS(=O)(=O)c2ccc(NC(C)=O)cc2)cc(OC)c1 | – | 5.8 µM (active) |
| CN(CC(=O)Nc1ccc(OC(F)F)cc1)S(=O)(=O)/C=C/c1ccccc1 | -13.5% | – |
| CC(=O)c1c(C)[nH]c(C(=O)OCC(=O)Nc2c(C)cccc2C)c1C | – | 13 µM (active) |
| Cc1sc2nc(CC(N)=O)[nH]c(=O)c2c1-c1ccccc1 | 1.14% | – |
| COc1ccc(CCNC(=O)CSc2nc(-c3ccc(OC)c(OC)c3)ccc2C#N)cc1 | – | 18.4 µM (active) |
| COc1ccc(-c2noc(CCC(=O)N(C)c3ccccc3C)n2)cc1 | – | 20.6 µM (active) |
| Cc1cc(OCC(=O)NCC2(N(C)C)CCCCC2)cc(C)c1Cl | 13.5% | – |
| O=c1ccn(Cc2ccccc2Cl)cc1 | 3.6% | – |
| CCN(CC)CCNC(=O)Cn1ncc2c3ccccc3n(Cc3ccccc3C)c2c1=O | 6.67% | – |
| CC1(C)CC(N2CCN(C(c3ccccc3)c3ccccc3)CC2)=CC(=[N+]2CCCCC2)C1 | – | 7.31 µM (active) |

| Compound | activity change, negative = inhibition | Potency |
| --- | --- | --- |
| C=CCN1C=C(C(=O)c2ccccc2)C(=O)CC1 | -4.83% | – |
| OC[C@@H]1O[C@H](n2cnc3c(SCc4ccccc4)ncnc32)[C@H](O)[C@H]1O | 20% | – |
| Cc1cccc(NC(=O)c2ccc(COc3ccccc3[N+](=O)[O-])o2)n1 | -18.1% | – |
| COC(=O)c1ccc(N2CCOCC2)c(NC(=O)c2ccc3c(c2)OCCO3)c1 | 3.57% | – |
| CCN(CC)S(=O)(=O)c1ccc(N2CCOCC2)c(NC(=O)C(C)Oc2ccc(F)cc2)c1 (stereo unspecified) | -0.342% | – |
| COc1ccc(C2=NC(c3ccncc3)=Nc3ccc(Br)cc3N2)cc1 | -17.2% | – |
| COc1ccc(CCNc2nc(-c3ccc(Cl)cc3)cc(C(F)(F)F)n2)cc1OC | -14.7% [at 9.27 µM] | – |
| Cc1ccccc1C(=O)Nc1cc(C)c(O)c(-c2nc3ccccc3o2)c1 | 6.96% | – |
| COc1ccc(C(=O)OCC(=O)c2ccc(C)c(S(=O)(=O)N3CCOCC3)c2)cc1OC | – | 20.6 µM (active) |
| CCc1cccc(NC(=O)CN(c2ccc(C)c(C)c2)S(=O)(=O)c2ccsc2C(=O)OC)c1 | 2.91% | – |
| COc1ccc(C(=O)NNC(=S)NC(=O)c2ccccc2[N+](=O)[O-])cc1 | -1.05% | – |
| Cc1ccc(S(=O)(=O)N2CCC(C(=O)Nc3cc(C)ccc3C)CC2)cc1 | -22.1% | – |
| COc1cc(F)c(S(=O)(=O)N2CCCN(S(=O)(=O)c3ccc(N)cc3)CC2)c(F)c1 | -10% | – |
| CC1CCN(C(=O)c2cccc(S(=O)(=O)N3CCCc4ccccc43)c2)CC1 | – | inactive |
| Cc1ccc(S(=O)(=O)N(C)CC(=O)NCC(c2ccc(F)cc2)N2CCOCC2)cc1 (stereo unspecified) | -6.27% | – |
| Cc1cccc(CSc2nc3ccncc3n2CC(=O)N(C)C2CCCCC2)c1 | 2.61% | – |
| O=C(NNS(=O)(=O)c1ccc(F)cc1)c1ccc([N+](=O)[O-])cc1Cl | 5.13% | – |
| COc1cccc(N2CCN(S(=O)(=O)c3cc(Br)cc4c3N(C(=O)C3CC3)CC4)CC2)c1 | -6.76% [at 9.27 µM] | – |
| CCCNC(=O)c1ccc(N2CCC3(CC2)CC(c2ccc(Cl)cc2)=NO3)c([N+](=O)[O-])c1 | – | 23.1 µM (active) |
| COc1ccc(CNC(=O)CS(=O)Cc2nc(-c3cccc(C)c3)oc2C)cc1 (stereo unspecified) | -4.99% | – |
| O=C(Nc1cc(S(=O)(=O)N2CCCCC2)ccc1Cl)C1COc2ccccc2O1 (stereo unspecified) | -17.2% | – |
| CCN1CCC(O)(/C=C/c2ccc(C)cc2)C(C(=O)/C=C/c2ccc(C)cc2)C1 (stereo unspecified) | -22.3% | – |
